Among the data in PubChem BioAssay AID2113 (National Center for Advancing Translational Sciences (NCATS), 2009) are Potency values, retold here.

Several values for one entry are separate records, joined by “and”; a condition that tells them apart may be missing. Identical values can stand only once. Records with an inconclusive call do not appear. Where a call stands in place of a potency, no number is given. Activity calls are given as the source filed them. Calls follow the shape of the dose curve; as a rule, active = well fitted curve in either direction with a large enough effect; inconclusive = small, poorly fitted or top-dose-only effect; inactive = no such curve, though single readings can be large or run the other way.
Potency is read from the fitted curve at half-maximal effect.

For the test, the target named is Lysosomal alpha-glucosidase (Homo sapiens) (UniProt P10253). Put plainly: Confirmation of Inhibitors and Activators of Human alpha-Glucosidase From Spleen Homogenate.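 As to Potency: fluorescence of 4-methylumbelliferone released from a fluorogenic glucopyranoside substrate at pH 5.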 As to conditions: alpha-glucosidase enzyme activity; series mostly up to 60.5 µM. The method in brief: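 Compounds titrated against spleen-homogenate alpha-glucosidase, pH 5.0, 1 mM 4-MU-glucoside substrate, 37 C for 40 min. Fluorescence after pH 10 stop, normalised to no-enzyme and enzyme controls; Hill-equation AC50.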
As for `CC(=O)c1ccc(N2CCN(S(=O)(=O)c3cc4c(cc3Cl)NC(=O)C4)CC2)cc1`, the Potency is 1.83 µM [inhibitor] (active) and 5.17 µM [inhibitor] (active).

For `CCCN1CNc2c(c(=O)[nH]c(=S)n2CCc2ccc(OC)cc2)C1`, the Potency was 14.1 µM (active).

In the case of `CCc1sc(-c2cc3cccc(OC)c3oc2=O)nc1-c1ccccc1`, the Potency entry was “inactive”. For `COc1ccc(/C=c2\s/c(=C/C(=O)c3ccc(C)cc3)[nH]c2=O)cc1OC` the value was “inactive”; for `O=c1oc2ccc(Cl)cc2cc1-c1nc2c(s1)CCc1ccccc1-2`, “inactive”.

Regarding `Cc1ccc2c(=O)c3ccccc3n(CCCN)c2c1C`, the Potency result is “inactive”. With `CCCN1CNc2c(c(=O)[nH]c(=S)n2CCc2ccccc2Cl)C1`, the Potency was 15.8 µM (active). As to `Cc1cc(C)c(C(=O)Cn2cnc3cc([N+](=O)[O-])ccc3c2=O)cc1C`, the Potency result is “inactive”. With `CC(=O)c1ccc(N2CCN(S(=O)(=O)c3ccc4c(c3)n(C)c(=O)n4C)CC2)cc1`, the Potency result is “inactive”. The value for `O=c1oc2ccc(Cl)cc2cc1-c1nc2c(s1)CCCC2` was “inactive”; that for `O=C(O)c1c(-c2ccccc2)c2oc3ccccc3c2[nH]c1=O` was “inactive”; that for `O=NOc1ccc(/C=C/c2nccc3c2[nH]c2ccccc23)cc1` was “inactive”. `CCCN1CNc2c(c(=O)[nH]c(=S)n2CCC)C1`: the Potency entry was “inactive”. Consider `Cc1ccc(S(=O)(=O)N2CCOCC2)cc1`, for which the Potency entry was “inactive”. In the case of `Cc1sc(-c2cc3ccccc3oc2=O)nc1-c1ccccc1`, the Potency entry was “inactive”.

Regarding `O=S(=O)(c1ccccc1Cl)N1CCOCC1`, the Potency result is “inactive”. As to `O=C1Cc2cc(S(=O)(=O)N3CCN(c4ccc(Br)cc4)CC3)ccc2N1`, the Potency result is “inactive”. Turning to `COC(=O)c1cc(OC)c(OC)cc1NC(=O)CCCCCN1C(=O)CCC1=O`, the Potency result was “inactive”. As to `O=S(=O)(c1ccc(Cl)cc1)N1CCN(c2nc(Nc3cc(Cl)ccc3O)nc3ccccc23)CC1`, the Potency entry was “inactive”. Consider `CCCN1CNc2c(c(=O)[nH]c(=S)n2CCc2ccc(C)c(C)c2)C1`, for which the Potency was 20 µM (active). On to `O=C(O)Cn1nnnc1SCC(=O)Nc1ccc(OC(F)(F)F)cc1`, for which the Potency entry was “inactive”. For `O=C(CSc1ncc(C(F)(F)F)cc1Cl)N1CCN(S(=O)(=O)c2ccccc2)CC1` the value was “inactive”. As to `CC(=O)Oc1ccc2cc(-c3nc(-c4ccccc4)c(C)s3)c(=O)oc2c1`, the Potency result was “inactive”. As for `COC(=O)CSc1cc([N+](=O)[O-])ccc1NC(=O)OC`, the Potency entry is “inactive”. As to `O=S(=O)(c1ccc2nc(-c3ccco3)c(-c3ccco3)nc2c1)N1CCOCC1`, the Potency result was “inactive”. For `CCS(=O)(=O)N1Cc2ccccc2CC1C(=O)Nc1ccc(NC(C)=O)cc1` (stereo unspecified) the value was “inactive”. For `COC(=O)CSc1ccc(C#N)c(SCC(=O)OC)c1` the value was “inactive”. In the case of `N#Cc1c(-c2ccc(F)cc2)cc(-c2cccnc2)nc1N`, the Potency result is “inactive”.

On to `Cc1c(OCC(F)(F)F)ccnc1CS(=O)c1nc2ccccc2[nH]1` (stereo unspecified), for which the Potency result was “inactive”. The value for `Cc1ccc(-c2nc(-c3cc4ccccc4oc3=O)sc2C)cc1` was “inactive”; that for `COc1cc2c(cc1OC)-c1cc(OCc3ccccc3Cl)nc(=O)n1CC2` was “inactive”; that for `Nc1ccccc1N=Cc1ccc(-c2cccc(Cl)c2)o1` was “inactive”. Consider `N#Cc1ccccc1S(=O)(=O)N1CCOCC1`, for which the Potency result was “inactive”. The value for `CN(CCO)S(=O)(=O)c1ccc2c(c1)C(=NNC(N)=O)c1cc(S(=O)(=O)N(C)CCO)ccc1-2` was “inactive”; that for `CCCN1CNc2c(c(=O)[nH]c(=S)n2CCc2ccc(C)cc2C)C1` was 39.8 µM (active). As for `O=C(NCCCN1CCOCC1)c1cccs1`, the Potency result is “inactive”.
